This is a sample that favours compounds with a hit; in the whole collection about 4.6% have one here.
D1 ag: agonists of human D1 dopamine receptor; HEK293 T-REx D1 cells, calcium flux, agonist mode; activation, % at 2 µM; hit rate 1% among 360,000; AID 504660; further: 0% is about no effect
Target sequence (P21728 whole entry, looked up): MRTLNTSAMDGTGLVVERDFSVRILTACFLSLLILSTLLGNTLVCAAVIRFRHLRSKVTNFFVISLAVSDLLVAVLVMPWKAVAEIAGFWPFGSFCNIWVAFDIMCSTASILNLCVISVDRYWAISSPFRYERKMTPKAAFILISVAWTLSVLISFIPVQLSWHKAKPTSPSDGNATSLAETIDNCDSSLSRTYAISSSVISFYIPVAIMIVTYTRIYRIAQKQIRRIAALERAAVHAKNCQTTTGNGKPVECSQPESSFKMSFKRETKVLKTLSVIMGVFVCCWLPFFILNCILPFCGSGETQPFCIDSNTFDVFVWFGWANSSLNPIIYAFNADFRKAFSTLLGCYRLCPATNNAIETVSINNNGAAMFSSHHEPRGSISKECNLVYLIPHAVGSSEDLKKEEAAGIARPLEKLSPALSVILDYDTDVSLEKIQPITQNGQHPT
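Tetracycline-induced HEK293 TREx D1 cells, force-coupled to calcium signalling, were dye-loaded with a no-wash calcium kit. Compound was pin-added after a 10 s baseline. Fluorescence was read kinetically at 1 cycle/s for 180 s, with calcium rises flagged as agonism.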
D1 potentiator: enhances dopamine response at the human D1 receptor; P21728; HEK293 TREx D1 cells, calcium flux, dopamine EC20 potentiation; potentiation, % at 10 µM; hit rate 0.036% among 360,000; AID 504651; in the data active means potentiation above about 30%; further: 0% is about no effect
D1 antagonist: human D1 dopamine receptor antagonism. P21728. hit rate 3.2% among 360,000. HEK293 TREx D1 cells, calcium flux, dopamine EC80; stronger effect = lower value. AID 504652. activity change, negative = inhibition, % at 10 µM; in the data active means activity change below about -30%; further: on the % scale 0 is the no-effect control and ±100 the full control effect
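HEK293 T-REx cells expressing inducible, force-coupled D1 receptor; no-wash Ca dye, 30–90 min RT. Cmpd → 180 s read at 1 Hz → EC80 DA → 180 s read.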
TRHR ag: activates the human TRH receptor; P34981; TRHR cells, calcium flux fluo-8, FDSS agonist mode; activation, % at 2 µM; hit rate 0.18% among 360,000; further: 0% is about no effect
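TRHR-expressing cells loaded with fluo-8 calcium dye; 23 nL library compound pin-transferred, kinetic FDSS fluorescence (Ex 480/Em 530) recorded about 180 s for agonist-induced calcium release, before a 10 nM TRH EC20 addition for potentiator mode.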
TRHR PAM: TRH receptor (human) allosteric enhancement; AID 493056; hit rate 0.66% among 360,000; P34981; enhancement, % at 2 µM; TRHR cells, fluo-8 calcium fluorescence, EC20 TRH enhancement; in the data active means enhancement above about 30%; further: 0% is about no effect
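Enhancer read-out: after compound pinning and an initial kinetic agonist-mode read, an EC20 of TRH (10 nM final) was injected and fluo-8 calcium signal (Ex 480/Em 530) followed at 1 s/cycle for 100 cycles in TRHR-expressing cells.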
Active calls of the source: *; / = not tested or not shown. Unless noted, no stated cut-off is given here; in the data, active means activation above about 30%; inactive means the rest.

SMILES | D1 ag | D1 potentiator | D1 antagonist | TRHR ag | TRHR PAM
COc1cc(OC)cc(-c2nc3nc(C)c(CCC(=O)Nc4ccc(C)cc4C)c(C)n3n2)c1 | 1.4 | 0.8 | 3.0 | 0.1 | 3.1
Cc1ccccc1-n1c(CSC(=N)N)nc2ccccc2c1=O | 1.5 | 1.5 | -41.5* | 0.0 | 5.3
COc1ccc2nccnc2c1[N+](=O)[O-] | 1.0 | 0.4 | -2.4 | -0.1 | -5.9
COc1ccc(-c2noc(CSc3nnc(C)n3-c3ccc(F)cc3)n2)cc1 | 4.3 | -0.1 | -29.3 | -0.1 | -6.0
CC1(C)Cc2cccc(C(=O)Nc3ccncc3)c2O1 | 4.4 | -3.2 | 6.4 | 0.0 | 4.3
CC(=O)c1nc2ccccc2n1S(=O)(=O)c1ccc(Cl)cc1 | 4.7 | -10.2 | -36.5* | -0.8 | 2.1
CCc1ccccc1-n1nnnc1SCC(=O)Nc1ccc(N2CCN(C)CC2)cc1 | 3.0 | -6.5 | -60.3* | 0.4 | -1.9
Cc1ccc(C)c(N2CCN(CCCNC(=O)Cn3ncc4c([nH]c5ccccc54)c3=O)CC2)c1 | -1.6 | 4.0 | -25.3 | 0.1 | 4.0
CC(=O)c1ccc(N2CCN(C(=O)c3ccc(OCc4c(C)noc4C)cc3)CC2)cc1 | 7.5 | -2.4 | -32.3* | -0.7 | -2.4
COc1ccc(/C=N/NC(=O)c2nnn(-c3nonc3N)c2-c2cccc(OC)c2)cc1 | 98.8* | 13.7 | 5.3 | 8.4 | 29.6
O=C(COC(=O)/C=C/c1ccc(C(F)(F)F)cc1)NCc1ccco1 | 6.5 | -7.5 | -30.7* | -0.1 | -1.5
COc1cc(/C=C2/SC(=S)N(Cc3ccccc3)C2=O)ccc1O | 102.3* | 7.8 | 6.5 | 39.4* | 6.8
Cc1cc(Br)ccc1NC(=O)CNC(=O)CNc1cccc([N+](=O)[O-])c1 | -0.4 | -10.8 | 0.8 | 0.1 | -0.4
O=C(NCc1ccccc1)c1ccc(Cn2c(=O)c3cccn3c3cccnc32)cc1 | 2.9 | -2.2 | 9.6 | 0.8 | 0.5
COc1ccc2c(c1)CCc1c(C(=O)Nc3c(C)nn(Cc4ccc(Cl)c(Cl)c4)c3C)noc1-2 | 18.7 | 0.8 | -4.0 | -1.9 | 12.2
O=[N+]([O-])c1ccc(Cl)c(-c2ccc(/C=N/n3cnnc3)o2)c1 | -0.1 | -0.6 | -41.7* | -1.0 | -4.2
Cc1ccc(N(C)C(=O)C2CCN(S(=O)(=O)c3ccc4c(c3)oc(=O)n4C)CC2)cc1 | -0.8 | 7.1 | -14.3 | 0.1 | 1.0
COc1ccc(C2=NCCc3cc(OC)c(OC)cc32)cc1 | 2.6 | -11.8 | -61.1* | 0.1 | 3.3
CCn1nc(C)cc1C(=O)OCC(=O)c1ccc(Cl)cc1 | 2.5 | -8.3 | -63.4* | 0.0 | 0.1
COc1ccc(NC(=O)N2CCC(c3nc(-c4cccs4)no3)CC2)cc1 | 1.5 | -6.5 | -22.0 | 0.2 | -2.5
CCOC(=O)c1ccc(N2C(=O)c3n[nH]c(-c4cccs4)c3C2c2ccc(O)c(OC)c2)cc1 (configuration not stated) | 0.7 | -3.1 | -21.6 | -0.1 | -0.8
CCN(CC(=O)NCc1ccc(Cl)cc1)C(=O)/C=C/c1ccccc1 | -0.2 | 1.9 | -31.2* | -0.3 | -6.1
CNS(=O)(=O)c1cccc(C(=O)OCC(=O)c2cc(C)n(-c3ccc4c(c3)OCO4)c2C)c1 | 2.6 | -11.1 | -38.5* | 0.3 | -15.9
C1CCN(c2nc3nonc3nc2N2CCCCC2)CC1 | 1.1 | -4.4 | 9.6 | -0.1 | -0.4
CN(CC(=O)Nc1cccc(C#N)c1)S(=O)(=O)c1cc2c(cc1Cl)NC(=O)CO2 | 0.6 | -2.2 | -28.1 | 0.2 | 6.7
SMILES | D1 ag | D1 potentiator | D1 antagonist | TRHR ag | TRHR PAM
O=C(O)CCCC(=O)Nc1cccc2cccnc12 | -0.1 | -7.6 | -94.8* | 0.6 | 6.8
CC(C)CN(C(=O)CN1CCN(c2cccc(Cl)c2)CC1)c1c(N)n(CC(C)C)c(=O)[nH]c1=O | 1.4 | 7.3 | -7.3 | 0.1 | 0.3
O=C(c1ccc(OC2CCN(CCc3ccccc3)CC2)cc1)N1CCC(CO)CC1 | 14.4 | -13.6 | -44.4* | -0.7 | 2.6
CC(C)(C)OC(=O)NCc1ccc(CNC(=O)c2nc[nH]c2C(=O)NCc2ccccc2)cc1 | 1.4 | -1.6 | -53.4* | 0.5 | 4.6
CC1CCC(N2CC(=O)N(C3CCCC3)C(c3ccc(Cl)cc3)C2=O)CC1 (configuration not stated) | -0.7 | -0.6 | 14.4 | -0.2 | 31.0*
Cc1nc(-c2ccccc2)sc1CCNS(=O)(=O)c1ccc(Br)cc1 | 5.3 | -3.7 | -2.6 | -0.1 | -2.5
O=C(CSc1nnc2ccc(-c3ccc(F)cc3)nn12)N1CCCC1 | 1.9 | -4.3 | -32.1* | -0.7 | 2.5
COC(=O)c1cccc(NC(=O)N(C)CCc2c(C)nn(C)c2C)c1 | -1.0 | -0.3 | -1.0 | 0.1 | 2.4
O=C(O)c1ccc(/C=N/NC(=O)C(O)(c2ccccc2)c2ccccc2)cc1 | 8.7 | 0.0 | -31.6* | 0.0 | 15.4
O=C(Nc1c(C(=O)Nc2cccc(C(F)(F)F)c2)oc2ccccc12)c1cc(=O)c2ccccc2o1 | 1.7 | 1.2 | -0.5 | 0.5 | 3.1
COc1ccc(CN2C(=O)C(C)Oc3ccccc32)cc1 (configuration not stated) | 12.5 | 6.2 | -35.3* | -0.9 | -5.5
CCC(C)NC(=O)CSc1nc2ccccc2c(=O)n1Cc1ccc(OC)cc1 (configuration not stated) | 5.6 | -3.6 | -5.2 | -0.5 | 31.8*
Cc1ccc(S(=O)(=O)c2nc(S(=O)(=O)c3ccccc3)sc2NCCCOC(C)C)cc1 | 4.1 | -0.7 | 4.1 | 2.2 | 1.3
CC(C)NC(=O)Cn1c(=O)cnc2ccccc21 | 4.4 | -5.4 | -55.1* | 0.4 | -0.8
Cc1ccc(C)c(CN2CCC(CNC(=O)Nc3ccc(Cl)cc3)CC2)c1 | 23.2 | -21.3 | -32.7* | 2.2 | 6.6
Cc1cc(C)c([N+](=O)[O-])cc1-c1ccc(/C=N/c2c(-c3ccco3)nc3ccccn23)o1 | 1.7 | 1.0 | -49.5* | 1.5 | -1.4
Cc1cc(C)c2nc(N3CCCC(C(=O)NCCCN4CCOCC4)C3)sc2c1 (configuration not stated) | 0.2 | -4.2 | 1.1 | -0.4 | -4.5
CCOc1ccc(CCNC(=O)c2ccc(Cn3c(=O)c4cccn4c4cccnc43)cc2)cc1 | 8.0 | -3.5 | -4.5 | 0.0 | 8.3
COc1ccc(S(=O)(=O)NC(N)=NCCc2ccccc2OC)cc1 | 1.9 | -6.2 | -52.6* | 0.2 | -6.2
Cc1nc2ccccn2c1-c1csc(Nc2cccc(O)c2)n1 | 0.3 | 2.4 | -3.5 | 0.2 | -1.9
Cc1ccc([N+](=O)[O-])cc1/C=N/Nc1nnnn1-c1ccccc1 | 0.2 | -6.1 | -58.6* | -0.1 | 6.8
O=C(c1ccc(CS(=O)c2ccccc2Cl)o1)N1CCN(c2ccccn2)CC1 (configuration not stated) | 3.2 | -4.0 | -35.7* | 0.3 | -6.4
Cc1cc(C)c2c(-n3cccc3)c(C(=O)NCCCN3CCCCC3)sc2n1 | 0.2 | -1.1 | -6.4 | -0.8 | 0.3
Cn1cc(S(=O)(=O)c2ccc(Cl)cc2)c(=O)c2cc(F)c(N3CCCC3)cc21 | -1.9 | 0.8 | 11.0 | 0.4 | 16.8
Cc1ccc(Nc2ccc(-n3ccnc3)nn2)cc1C | -0.4 | -6.8 | 8.4 | -0.4 | -2.0
